Tests used:
[1] = molecular target: Calcium/calmodulin-dependent protein kinase type II subunit alpha (Homo sapiens) (UniProt Q9UQM7); details: at 1 µM;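 note: reported value is a mean percent inhibition of CAMK2A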
[2] = molecular target: Calcium/calmodulin-dependent protein kinase type II subunit delta (Homo sapiens) (UniProt Q13557); details: at 0.1 µM
[3] = molecular target: Calcium/calmodulin-dependent protein kinase type II subunit delta (Homo sapiens) (UniProt Q13557); details: at 1 µM
[4] = molecular target: T1, Calcium/calmodulin-dependent protein kinase type IV (Homo sapiens) (UniProt Q16566); details: at 0.1 µM
T1 sequence (whole entry): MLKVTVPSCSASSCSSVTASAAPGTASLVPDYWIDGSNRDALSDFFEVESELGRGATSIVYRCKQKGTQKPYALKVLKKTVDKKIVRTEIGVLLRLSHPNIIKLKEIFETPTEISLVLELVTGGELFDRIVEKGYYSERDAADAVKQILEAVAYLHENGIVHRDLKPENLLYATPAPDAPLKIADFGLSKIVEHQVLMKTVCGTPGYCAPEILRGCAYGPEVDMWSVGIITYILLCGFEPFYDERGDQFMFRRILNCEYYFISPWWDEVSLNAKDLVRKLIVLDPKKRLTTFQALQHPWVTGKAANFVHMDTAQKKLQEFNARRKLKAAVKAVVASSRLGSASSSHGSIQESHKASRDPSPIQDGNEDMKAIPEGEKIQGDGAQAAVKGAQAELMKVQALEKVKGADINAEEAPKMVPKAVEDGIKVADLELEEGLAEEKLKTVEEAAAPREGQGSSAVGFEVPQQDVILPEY

[5] = molecular target: T1, Calcium/calmodulin-dependent protein kinase type IV (Homo sapiens); details: at 1 µM
[6] = molecular target: T2, Serine/threonine-protein kinase Chk1 (Homo sapiens) (UniProt O14757); details: at 0.1 µM
T2 sequence (whole entry): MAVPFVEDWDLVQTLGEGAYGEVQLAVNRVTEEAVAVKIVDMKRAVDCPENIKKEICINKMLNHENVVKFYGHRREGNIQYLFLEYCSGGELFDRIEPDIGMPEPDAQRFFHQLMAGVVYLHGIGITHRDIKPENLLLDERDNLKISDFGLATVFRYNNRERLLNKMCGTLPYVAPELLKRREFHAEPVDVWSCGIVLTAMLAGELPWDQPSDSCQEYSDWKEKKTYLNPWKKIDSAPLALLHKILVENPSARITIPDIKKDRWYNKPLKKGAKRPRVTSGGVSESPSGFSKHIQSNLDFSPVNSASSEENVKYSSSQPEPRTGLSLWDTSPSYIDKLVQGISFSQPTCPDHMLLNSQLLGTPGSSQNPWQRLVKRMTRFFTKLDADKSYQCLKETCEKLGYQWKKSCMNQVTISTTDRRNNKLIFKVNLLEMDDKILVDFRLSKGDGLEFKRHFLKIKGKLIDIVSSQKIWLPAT

[7] = molecular target: T2, Serine/threonine-protein kinase Chk1 (Homo sapiens); details: at 1 µM
[8] = molecular target: Serine/threonine-protein kinase Chk2 (Homo sapiens) (UniProt O96017); details: at 0.1 µM
Chain of Serine/threonine-protein kinase Chk2 (Homo sapiens) (O96017 whole entry): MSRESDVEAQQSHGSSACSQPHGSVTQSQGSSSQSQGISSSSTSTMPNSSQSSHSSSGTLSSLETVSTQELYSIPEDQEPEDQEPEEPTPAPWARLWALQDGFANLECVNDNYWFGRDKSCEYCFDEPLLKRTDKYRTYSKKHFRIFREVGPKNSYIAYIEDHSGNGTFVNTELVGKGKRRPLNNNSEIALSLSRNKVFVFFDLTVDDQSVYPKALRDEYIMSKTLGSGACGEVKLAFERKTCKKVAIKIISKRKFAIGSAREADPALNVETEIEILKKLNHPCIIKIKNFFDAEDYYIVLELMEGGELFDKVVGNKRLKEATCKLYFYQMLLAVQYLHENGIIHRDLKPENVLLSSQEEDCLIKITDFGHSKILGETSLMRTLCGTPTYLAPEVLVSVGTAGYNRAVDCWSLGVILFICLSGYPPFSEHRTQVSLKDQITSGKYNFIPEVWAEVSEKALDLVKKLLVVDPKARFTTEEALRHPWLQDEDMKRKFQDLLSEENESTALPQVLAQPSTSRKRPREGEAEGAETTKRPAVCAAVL

[9] = molecular target: Serine/threonine-protein kinase Chk2 (Homo sapiens) (UniProt O96017); details: at 1 µM
[10] = molecular target: Death-associated protein kinase 1 (Homo sapiens) (UniProt P53355); details: at 0.1 µM;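 note: reported figure is the mean inhibition of DAPK1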
Chain of Death-associated protein kinase 1 (Homo sapiens) (P53355 whole entry, looked up): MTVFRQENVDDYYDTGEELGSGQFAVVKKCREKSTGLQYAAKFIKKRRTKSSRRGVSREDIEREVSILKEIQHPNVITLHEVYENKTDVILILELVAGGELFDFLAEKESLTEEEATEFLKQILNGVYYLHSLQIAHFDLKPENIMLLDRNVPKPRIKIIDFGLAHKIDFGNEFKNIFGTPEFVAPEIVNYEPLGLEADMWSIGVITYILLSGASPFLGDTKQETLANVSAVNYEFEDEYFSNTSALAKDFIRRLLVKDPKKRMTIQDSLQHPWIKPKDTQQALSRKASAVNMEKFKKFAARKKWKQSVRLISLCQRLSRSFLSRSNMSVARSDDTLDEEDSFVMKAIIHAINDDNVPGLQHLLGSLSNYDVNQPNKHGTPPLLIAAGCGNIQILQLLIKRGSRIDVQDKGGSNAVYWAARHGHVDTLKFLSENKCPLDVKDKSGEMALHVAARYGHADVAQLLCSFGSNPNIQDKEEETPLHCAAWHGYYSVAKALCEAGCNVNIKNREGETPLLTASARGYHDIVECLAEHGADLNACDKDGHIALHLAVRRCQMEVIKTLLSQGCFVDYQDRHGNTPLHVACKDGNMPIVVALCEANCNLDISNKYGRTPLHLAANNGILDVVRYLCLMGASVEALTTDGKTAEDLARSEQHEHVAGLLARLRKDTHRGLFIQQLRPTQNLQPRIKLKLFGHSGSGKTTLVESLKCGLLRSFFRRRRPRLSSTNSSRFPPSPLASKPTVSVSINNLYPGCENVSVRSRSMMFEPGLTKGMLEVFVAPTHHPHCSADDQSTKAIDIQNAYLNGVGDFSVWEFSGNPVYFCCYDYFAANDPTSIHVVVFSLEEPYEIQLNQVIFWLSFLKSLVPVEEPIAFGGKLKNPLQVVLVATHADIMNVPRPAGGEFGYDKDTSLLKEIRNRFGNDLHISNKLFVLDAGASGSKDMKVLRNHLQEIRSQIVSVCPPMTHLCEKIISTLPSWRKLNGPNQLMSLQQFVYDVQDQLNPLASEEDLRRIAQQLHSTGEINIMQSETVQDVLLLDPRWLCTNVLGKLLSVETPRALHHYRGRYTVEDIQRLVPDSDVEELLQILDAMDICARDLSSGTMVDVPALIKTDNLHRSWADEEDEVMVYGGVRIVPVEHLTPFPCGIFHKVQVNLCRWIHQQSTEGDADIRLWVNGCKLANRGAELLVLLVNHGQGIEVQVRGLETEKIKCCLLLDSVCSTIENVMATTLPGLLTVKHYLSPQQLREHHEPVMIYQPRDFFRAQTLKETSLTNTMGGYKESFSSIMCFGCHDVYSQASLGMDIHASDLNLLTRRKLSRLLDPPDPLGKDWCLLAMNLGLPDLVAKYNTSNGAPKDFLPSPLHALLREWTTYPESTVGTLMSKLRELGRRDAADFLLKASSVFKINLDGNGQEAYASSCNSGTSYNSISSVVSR

Chain of Calcium/calmodulin-dependent protein kinase type II subunit alpha (Homo sapiens) (Q9UQM7 whole entry): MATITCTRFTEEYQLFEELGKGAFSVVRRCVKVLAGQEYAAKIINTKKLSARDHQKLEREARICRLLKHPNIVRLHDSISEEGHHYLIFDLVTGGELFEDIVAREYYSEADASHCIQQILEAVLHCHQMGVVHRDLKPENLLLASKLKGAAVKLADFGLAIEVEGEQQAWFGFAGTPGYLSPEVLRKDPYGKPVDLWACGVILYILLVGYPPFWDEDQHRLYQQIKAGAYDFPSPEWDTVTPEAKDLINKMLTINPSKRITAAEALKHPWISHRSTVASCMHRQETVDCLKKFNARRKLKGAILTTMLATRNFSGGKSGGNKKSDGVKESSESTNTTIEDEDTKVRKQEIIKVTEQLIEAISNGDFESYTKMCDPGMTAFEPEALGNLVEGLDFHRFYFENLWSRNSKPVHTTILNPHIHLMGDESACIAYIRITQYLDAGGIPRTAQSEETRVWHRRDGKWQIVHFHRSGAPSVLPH
Chain of Calcium/calmodulin-dependent protein kinase type II subunit delta (Homo sapiens) (Q13557 whole entry): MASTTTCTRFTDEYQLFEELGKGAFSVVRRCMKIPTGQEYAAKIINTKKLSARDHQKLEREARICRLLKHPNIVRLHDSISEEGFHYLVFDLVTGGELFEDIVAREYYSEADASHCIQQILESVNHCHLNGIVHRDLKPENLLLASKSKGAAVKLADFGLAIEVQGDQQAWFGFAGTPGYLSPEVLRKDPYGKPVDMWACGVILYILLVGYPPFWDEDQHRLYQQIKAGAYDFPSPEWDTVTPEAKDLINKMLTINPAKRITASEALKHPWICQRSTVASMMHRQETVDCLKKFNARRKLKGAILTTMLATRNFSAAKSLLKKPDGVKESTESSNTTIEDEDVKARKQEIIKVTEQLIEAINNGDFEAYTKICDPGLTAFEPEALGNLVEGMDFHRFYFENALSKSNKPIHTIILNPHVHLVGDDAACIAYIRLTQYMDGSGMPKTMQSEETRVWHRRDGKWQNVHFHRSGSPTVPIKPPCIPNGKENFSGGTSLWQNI

SMILES | inhibition [1] | inhibition [2] | inhibition [3] | inhibition [4] | inhibition [5] | inhibition [6] | inhibition [7] | inhibition [8] | inhibition [9] | inhibition [10]
O=C(NCC1CC1)c1ccc(-c2cccc(C(=O)NC3CC3)c2)cc1 | 2.74% | 2.24% | 3.64% | 0.89% | 2% | -3.93% | 2.12% | 0.96% | 0.33% | 2.26%
c1ccc(-c2n[nH]cc2-c2ccnc(-c3ccc(OCCN4CCOCC4)cc3)c2)nc1 | 0.85% | -1.29% | -0.13% | -0.9% | 0.4% | 1.01% | -1.98% | 3.21% | 2.24% | 1%
CCS(=O)(=O)c1ccc(OC)c(Nc2ncc(-c3cccc(-c4ccccc4F)c3)o2)c1 | 3.98% | 1.21% | 11.6% | 1.15% | 1.5% | 1.03% | 2.03% | -0.11% | -0.35% | -0.16%
COc1cc(C)c(N(C)C(=O)CN(C)C)cc1Nc1nc(Nc2cccc(F)c2C(N)=O)c2cc[nH]c2n1 | 4.38% | 3.09% | 3.38% | 1.4% | 4.78% | -4.87% | -0.94% | 2.55% | 8.44% | 0.19%
COc1ccc2cc(-c3c(-c4ccncc4)nc(-c4ccc([S+](C)[O-])cc4C)n3C)ccc2c1 (stereo not given) | -1.04% | -0.62% | 0.45% | 0.58% | 1.17% | -4.29% | -9.96% | -6.42% | -5.67% | -9.46%
CCc1ccc(Oc2nccc(-c3c(-c4ccc(F)cc4)ncn3C3CCNCC3)n2)cc1 | 5.86% | 4.44% | 7.05% | 2.89% | 5.14% | 4.54% | 6.62% | 3.02% | 5.66% | 4.58%
COc1cccc(/C=N/Nc2ncnc3c2cnn3-c2cccc(OC)c2)c1 | 1.28% | 3.36% | 6.18% | -0.53% | 0.8% | -0.79% | -1.62% | 3.83% | 4.99% | -0.06%
O=C(Nc1n[nH]c2nc(-c3ccc(O)cc3)c(Br)cc12)C1CC1 | 8.39% | 6.47% | 20.1% | -0.14% | 2.12% | 8.74% | 16.8% | 2.09% | 4.23% | 5.9%
NCc1ccc(-n2c(-c3nonc3N)nc3cnccc32)cc1 | 7.05% | 6.42% | 15.2% | -0.16% | 4.15% | 8.32% | 12.3% | 2.9% | 6.29% | 7.02%
C/C(Nc1ccc(S(N)(=O)=O)cc1)=C1/C(=O)Nc2ccccc21 | -2.07% | -2.27% | 3.2% | -2.35% | -0.89% | 4.5% | 10.1% | -0.44% | 14.5% | 1.47%
COC(=O)Nc1nc2ccc(Sc3ccc(NC(=O)Nc4cc(C(F)(F)F)ccc4F)cc3)cc2[nH]1 | 4.35% | 1.39% | 2.79% | 0.44% | 1.75% | 2.81% | 1.17% | -0.98% | 0.37% | 3.64%
NS(=O)(=O)c1ccc(N/N=C2\C(=O)Nc3ccc(-c4cnco4)cc32)cc1 | 4.17% | 2.48% | 16.3% | -0.57% | -0.99% | -0.45% | 6.95% | 0.92% | 5.7% | -1.79%
COc1cc2ncn(-c3cc(OCc4ccccc4C(F)(F)F)c(C(C)=O)s3)c2cc1OC | 0.39% | 0.61% | 1.91% | -0.3% | -1.74% | 2.09% | 4.57% | 1.3% | 1.9% | 4.16%
COc1cc(Nc2ncc(-c3ccccc3)o2)cc(OC)c1OC | -0.38% | -2.56% | 5.55% | -4.13% | 0.09% | 1.58% | 5.64% | -3.16% | 1.28% | 1.78%
O=C(Nc1n[nH]c2cc(-c3cc(F)ccc3F)ccc12)C1CC1 | 2.68% | 3.1% | 25.3% | 1.86% | 1.99% | -0.4% | 1.41% | 2.67% | 3.25% | -0.82%
CN(c1ccc(NC(=O)Nc2c(Cl)cccc2Cl)cc1)c1ccnc(Nc2cccc(CS(C)(=O)=O)c2)n1 | 2.73% | 1.22% | -0.38% | -1.59% | -4.21% | 1.99% | 4.63% | 10.1% | 16.8% | 4.55%
NC(=O)c1ccc(Oc2nccc(-c3c(-c4ccc(F)cc4)ncn3C3CCNCC3)n2)cc1 | 4.37% | 4.24% | 6.79% | 0.24% | 2.66% | -2.66% | 1.07% | -1.09% | 0.46% | -2.59%

SMILES | inhibition [1] | inhibition [2] | inhibition [3] | inhibition [4] | inhibition [5] | inhibition [6] | inhibition [7] | inhibition [8] | inhibition [9] | inhibition [10]
Fc1ccc(-c2ncn(C3CCNCC3)c2-c2ccnc(Oc3ccc(F)c(F)c3)n2)cc1 | 0.43% | 1.91% | 4.38% | -2.42% | -1.76% | -3.21% | 5.61% | 2.5% | 2.87% | 3.38%
COc1cc(N2CCN(C(C)C)CC2)ccc1Nc1nc(Nc2ccc(F)cc2C(=O)NC[C@@H](O)CO)c2cc[nH]c2n1 | 4.13% | 3.45% | 7.22% | -2.03% | -0.93% | 2.18% | 6.24% | 17.2% | 52.4% | 9.94%
CNC(=O)c1cncc(/C=C/c2c(C)cccc2C)c1 | 3.13% | 1.04% | 1.43% | 2.28% | 0.99% | -0.79% | 0.19% | -0.74% | -0.03% | 0.17%
COc1cc2ncn(-c3cc(OCCc4ccccc4)c(C(N)=O)s3)c2cc1OC | 2.38% | 2.83% | 3.66% | 1.62% | 0.6% | 1.61% | 7.39% | 1.58% | 4.01% | 2.25%
Cc1ccc(C(=O)NC2CCC2)cc1-c1ccc(C(=O)NCC2CC2)cc1 | 2.38% | 1.89% | 1.44% | 0.4% | 0.59% | 2.53% | 2.39% | 1.83% | 3.06% | 2.9%
CS(=O)(=O)CCNCc1ccc(-c2ccc3ncnc(Nc4ccc(OCc5ccccc5)c(Br)c4)c3c2)o1 | -1.77% | 2.65% | 3.02% | -1.3% | -2.06% | 0.41% | 1.92% | 2.5% | 2.92% | 3.45%
Fc1ccc(-c2ncn(CCCN3CCOCC3)c2-c2ccncc2)cc1 | 1.91% | 1.48% | 2.85% | 1.75% | 2.08% | 2.08% | -1.19% | -0.55% | -1.12% | 0.52%
NC(=O)Cc1ccccc1Oc1nccc(-c2c(-c3ccc(F)cc3)ncn2C2CCNCC2)n1 | 2.07% | 2.62% | 2.58% | 0.99% | -0.11% | 0.75% | 5.68% | 4.2% | 6.05% | 2.51%
C[C@@H](Oc1cc(-n2cnc3ccc(OC4CCN(C)CC4)cc32)sc1C(N)=O)c1ccccc1Cl | 14.4% | 10.2% | 44.3% | -2.92% | 2.05% | 0.96% | 7.85% | 3.23% | 5.06% | 3.53%
N#Cc1ccc(Oc2nccc(-c3c(-c4ccc(F)cc4)ncn3C3CCNCC3)n2)cc1 | 0.01% | 3.46% | 5.08% | -1.84% | 6.38% | 1.81% | -0.27% | 4.28% | 4.2% | 2.55%
COc1ccc(-c2ccc3c(NC(=O)C4CC4)n[nH]c3n2)cc1 | 0.75% | 0.17% | 1.7% | -1.51% | -2.95% | 2.25% | 1.88% | 0.78% | 1.92% | 2.58%
COc1ccc2cc(-c3c(-c4ccncc4)nc(-c4ccc(S(C)(=O)=O)cc4C)n3C)ccc2c1 | 3.89% | 3.49% | 3.21% | 0.37% | 0.96% | -2.73% | -3.07% | -2.23% | -0.36% | -2.52%
C#Cc1cccc(Nc2ncnc3ccc(OCCCCNCCS(C)(=O)=O)cc23)c1 | 3.33% | 3% | 5.51% | -0.65% | -2.02% | 1.45% | 4.94% | 2.64% | 7.73% | 3.32%
NS(=O)(=O)c1ccc(N/N=C2\C(=O)Nc3ccc(C(=O)NCCCn4ccnc4)cc32)cc1 | 4.11% | 2.56% | 8.04% | -1.35% | -4.25% | 10.4% | 19.3% | 10.6% | 19% | 11.1%
CCc1cccc(CC)c1/C=C/c1cncc(C(=O)NC)c1 | 3.51% | 2.92% | 2.2% | 1.05% | 13.9% | 3.68% | 2.13% | 1.58% | 1.85% | 2.61%
CN(C)CCCNc1nccc(-c2c(-c3ccc(F)cc3)nn3cc(C(F)(F)F)ccc23)n1 | 4.26% | 3.65% | 4.37% | 1.43% | 2.27% | -3.07% | 1.13% | 0.82% | 0.61% | 0.55%
CCS(=O)(=O)c1ccc(OC)c(Nc2ncc(-c3ccccc3Cl)o2)c1 | 3.37% | 1.45% | 1.43% | 2.52% | 0.4% | 5.3% | 5.1% | -1.42% | -0.76% | 4.59%

Source: ChEMBL document CHEMBL1961873, “Compounds: GSK PKIS; Assays: Nanosyn kinase panel” (2012)
